# Data from PubChem BioAssay AID1508601 (ICCB-Longwood Screening Facility, Harvard Medical School, 2020).
# In all, about 5,700 compounds went through this assay and about 85 (1%) were called active. Rule as the data show it: active = p53-positive nuclei above about 36% (passing the limit was not always enough); inactive = the rest. Only a selection was taken, and actives are over-represented in it overall.
# Key:
# [1] = p53 stabilisation in HPV-positive human cells, imaging, p53-positive nuclei imaging, 24 h, 48 h (AID 1508601); settings: 24/48 h
# [2] = molecular target: Cellular tumor antigen p53 (Homo sapiens) (UniProt P04637); assay: as above; settings: 24/48 h, stronger effect = higher value
# Cellular tumor antigen p53 (Homo sapiens), sequence (P04637 whole entry, looked up): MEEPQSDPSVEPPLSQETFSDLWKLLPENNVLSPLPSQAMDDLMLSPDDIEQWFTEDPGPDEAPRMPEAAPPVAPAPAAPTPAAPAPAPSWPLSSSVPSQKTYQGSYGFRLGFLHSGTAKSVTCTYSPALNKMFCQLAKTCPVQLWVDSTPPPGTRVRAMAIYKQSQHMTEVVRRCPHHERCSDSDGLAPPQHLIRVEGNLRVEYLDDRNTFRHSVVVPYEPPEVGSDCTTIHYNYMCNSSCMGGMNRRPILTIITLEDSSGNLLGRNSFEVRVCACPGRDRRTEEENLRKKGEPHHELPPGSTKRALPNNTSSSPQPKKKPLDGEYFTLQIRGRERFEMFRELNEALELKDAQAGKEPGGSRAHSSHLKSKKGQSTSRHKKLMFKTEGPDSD
# [3] = measured here: cell number at 24 h, Library stock concentration: 10 mM
# [4] = measured here: cell number at 48 h, Library stock concentration: 10 mM
# [5] = Library stock concentration: 10 mM
# [6] = measured here: p53 positive nuclei at 24 h, Library stock concentration: 10 mM
# [7] = measured here: cell number at 24 h, Library stock concentration: 3.33 mM
# [8] = measured here: cell number at 48 h, Library stock concentration: 3.33 mM
# [9] = Library stock concentration: 3.33 mM
# [10] = measured here: p53 positive nuclei at 24 h, Library stock concentration: 3.33 mM
# [11] = measured here: cell number at 24 h, Library stock concentration: 80 uM
# [12] = measured here: cell number at 24 h, Library stock concentration: 400 uM
# [13] = measured here: cell number at 24 h, Library stock concentration: 2 mM
# [14] = measured here: cell number at 48 h, Library stock concentration: 80 uM
# [15] = measured here: cell number at 48 h, Library stock concentration: 400 uM
# [16] = measured here: cell number at 48 h, Library stock concentration: 2 mM
# [17] = Library stock concentration: 80 uM
# [18] = Library stock concentration: 400 uM
# [19] = Library stock concentration: 2 mM
# [20] = measured here: p53 positive nuclei at 24 h, Library stock concentration: 80 uM
# [21] = measured here: p53 positive nuclei at 24 h, Library stock concentration: 400 uM
# [22] = measured here: p53 positive nuclei at 24 h, Library stock concentration: 2 mM
smiles,measurement,setting,value
COC(=O)C(NC(=O)c1cc(-c2ccccc2)nc2ccccc12)c1ccccc1 (stereo not drawn),"nuclei count, normalised","[1]; measured here: cell number at 24 h, Library stock concentration: 46 uM",105%
same,"nuclei count, normalised","[1]; measured here: cell number at 24 h, Library stock concentration: 278 uM",105%
same,"nuclei count, normalised","[1]; measured here: cell number at 24 h, Library stock concentration: 1.67 mM",93.3%
same,"nuclei count, normalised",[1]; [3],96.9%
same,"nuclei count, normalised","[1]; measured here: cell number at 48 h, Library stock concentration: 46 uM",111%
same,"nuclei count, normalised","[1]; measured here: cell number at 48 h, Library stock concentration: 278 uM",107%
same,"nuclei count, normalised","[1]; measured here: cell number at 48 h, Library stock concentration: 1.67 mM",100%
same,"nuclei count, normalised",[1]; [4],103%
same,"p53-positive nuclei, normalised",[2]; Library stock concentration: 46 uM,-0.241% (inactive)
same,"p53-positive nuclei, normalised",[2]; Library stock concentration: 278 uM,-0.232% (inactive)
same,"p53-positive nuclei, normalised",[2]; Library stock concentration: 1.67 mM,-0.104% (inactive)
same,"p53-positive nuclei, normalised",[2]; [5],0.115% (inactive)
same,"p53-positive nuclei, normalised","[2]; measured here: p53 positive nuclei at 24 h, Library stock concentration: 46 uM",-0.21%
same,"p53-positive nuclei, normalised","[2]; measured here: p53 positive nuclei at 24 h, Library stock concentration: 278 uM",-0.0834%
same,"p53-positive nuclei, normalised","[2]; measured here: p53 positive nuclei at 24 h, Library stock concentration: 1.67 mM",0.359%
same,"p53-positive nuclei, normalised",[2]; [6],0.069%
COc1cc2ncc(-c3ccccc3)nc2cc1OC,"nuclei count, normalised",[1]; [7],78.5%
same,"nuclei count, normalised",[1]; [8],45.1%
same,"p53-positive nuclei, normalised",[2]; [9],55.2% (active)
same,"p53-positive nuclei, normalised",[2]; [10],3.05%
CCC(C(C)O)n1ncn(-c2ccc(N3CCN(c4ccc(OCC5CO[C@@](Cn6cncn6)(c6ccc(F)cc6F)C5)cc4)CC3)cc2)c1=O (stereo partly drawn),"nuclei count, normalised",[1]; [7],91.3%
same,"nuclei count, normalised",[1]; [8],91.4%
same,"p53-positive nuclei, normalised",[2]; [9],-0.489% (inactive)
same,"p53-positive nuclei, normalised",[2]; [10],-0.171%
CCOC(=O)c1sc(NC(=O)c2ccco2)c(SC#N)c1C,"nuclei count, normalised","[1]; measured here: cell number at 24 h, Library stock concentration: 500 nM",118%
same,"nuclei count, normalised","[1]; measured here: cell number at 24 h, Library stock concentration: 1.5 uM",119%
same,"nuclei count, normalised","[1]; measured here: cell number at 24 h, Library stock concentration: 4.6 uM",115%
same,"nuclei count, normalised","[1]; measured here: cell number at 24 h, Library stock concentration: 13.7 uM",107%
same,"nuclei count, normalised","[1]; measured here: cell number at 24 h, Library stock concentration: 41 uM",124%
same,"nuclei count, normalised","[1]; measured here: cell number at 24 h, Library stock concentration: 123 uM",109%
same,"nuclei count, normalised","[1]; measured here: cell number at 24 h, Library stock concentration: 370 uM",113%
same,"nuclei count, normalised","[1]; measured here: cell number at 24 h, Library stock concentration: 1.111 mM",114%
same,"nuclei count, normalised","[1]; measured here: cell number at 24 h, Library stock concentration: 3.333 mM",103%
same,"nuclei count, normalised",[1]; [3],97.4%
same,"nuclei count, normalised","[1]; measured here: cell number at 48 h, Library stock concentration: 500 nM",111%
same,"nuclei count, normalised","[1]; measured here: cell number at 48 h, Library stock concentration: 1.5 uM",109%
same,"nuclei count, normalised","[1]; measured here: cell number at 48 h, Library stock concentration: 4.6 uM",104%
same,"nuclei count, normalised","[1]; measured here: cell number at 48 h, Library stock concentration: 13.7 uM",103%
same,"nuclei count, normalised","[1]; measured here: cell number at 48 h, Library stock concentration: 41 uM",110%
same,"nuclei count, normalised","[1]; measured here: cell number at 48 h, Library stock concentration: 123 uM",106%
same,"nuclei count, normalised","[1]; measured here: cell number at 48 h, Library stock concentration: 370 uM",110%
same,"nuclei count, normalised","[1]; measured here: cell number at 48 h, Library stock concentration: 1.111 mM",112%
same,"nuclei count, normalised","[1]; measured here: cell number at 48 h, Library stock concentration: 3.333 mM",106%
same,"nuclei count, normalised",[1]; [4],101%
same,"p53-positive nuclei, normalised",[2]; Library stock concentration: 500 nM,0.102% (inactive)
same,"p53-positive nuclei, normalised",[2]; Library stock concentration: 1.5 uM,-0.24% (inactive)
same,"p53-positive nuclei, normalised",[2]; Library stock concentration: 4.6 uM,-0.158% (inactive)
same,"p53-positive nuclei, normalised",[2]; Library stock concentration: 13.7 uM,-0.0345% (inactive)
same,"p53-positive nuclei, normalised",[2]; Library stock concentration: 41 uM,0.07% (inactive)
same,"p53-positive nuclei, normalised",[2]; Library stock concentration: 123 uM,0.0394% (inactive)
same,"p53-positive nuclei, normalised",[2]; Library stock concentration: 370 uM,0.143% (inactive)
same,"p53-positive nuclei, normalised",[2]; Library stock concentration: 1.111 mM,0.138% (inactive)
same,"p53-positive nuclei, normalised",[2]; Library stock concentration: 3.333 mM,0.637% (inactive)
same,"p53-positive nuclei, normalised",[2]; [5],1.1% (inactive)
same,"p53-positive nuclei, normalised","[2]; measured here: p53 positive nuclei at 24 h, Library stock concentration: 500 nM",-0.0629%
same,"p53-positive nuclei, normalised","[2]; measured here: p53 positive nuclei at 24 h, Library stock concentration: 1.5 uM",-0.173%
same,"p53-positive nuclei, normalised","[2]; measured here: p53 positive nuclei at 24 h, Library stock concentration: 4.6 uM",-0.116%
same,"p53-positive nuclei, normalised","[2]; measured here: p53 positive nuclei at 24 h, Library stock concentration: 13.7 uM",-0.111%
same,"p53-positive nuclei, normalised","[2]; measured here: p53 positive nuclei at 24 h, Library stock concentration: 41 uM",-0.122%
same,"p53-positive nuclei, normalised","[2]; measured here: p53 positive nuclei at 24 h, Library stock concentration: 123 uM",0.00346%
same,"p53-positive nuclei, normalised","[2]; measured here: p53 positive nuclei at 24 h, Library stock concentration: 370 uM",0.0563%
same,"p53-positive nuclei, normalised","[2]; measured here: p53 positive nuclei at 24 h, Library stock concentration: 1.111 mM",0.34%
same,"p53-positive nuclei, normalised","[2]; measured here: p53 positive nuclei at 24 h, Library stock concentration: 3.333 mM",1.08%
same,"p53-positive nuclei, normalised",[2]; [6],2.09%
COc1cc(C(=O)NS(=O)(=O)c2ccccc2C)ccc1Cc1cn(C)c2ccc(NC(=O)OC3CCCC3)cc12,"nuclei count, normalised",[1]; [11],110%
same,"nuclei count, normalised",[1]; [12],108%
same,"nuclei count, normalised",[1]; [13],113%
same,"nuclei count, normalised",[1]; [7],103%
same,"nuclei count, normalised",[1]; [3],105%
same,"nuclei count, normalised","[1]; measured here: cell number at 24 h, concentration not given here",89.5%
same,"nuclei count, normalised",[1]; [14],113%
same,"nuclei count, normalised",[1]; [15],108%
same,"nuclei count, normalised",[1]; [16],111%
same,"nuclei count, normalised",[1]; [8],108%
same,"nuclei count, normalised",[1]; [4],105%
same,"nuclei count, normalised","[1]; measured here: cell number at 48 h, concentration not given here",92.4%
same,"p53-positive nuclei, normalised",[2]; [17],-0.138% (inactive)
same,"p53-positive nuclei, normalised",[2]; [18],0.119% (inactive)
same,"p53-positive nuclei, normalised",[2]; [19],-0.133% (inactive)
same,"p53-positive nuclei, normalised",[2]; [9],-0.0165% (inactive)
same,"p53-positive nuclei, normalised",[2]; [5],0.0919% (inactive)
same,"p53-positive nuclei, normalised",[2]; concentration not given here,-0.151% (inactive)
same,"p53-positive nuclei, normalised",[2]; [20],-0.0129%
same,"p53-positive nuclei, normalised",[2]; [21],-0.0637%
same,"p53-positive nuclei, normalised",[2]; [22],0.0356%
same,"p53-positive nuclei, normalised",[2]; [10],-0.167%
same,"p53-positive nuclei, normalised",[2]; [6],0.0472%
same,"p53-positive nuclei, normalised","[2]; measured here: p53 positive nuclei at 24 h, concentration not given here",0.0267%
Cn1cc(CNCC2CCN(c3ncc(C(=O)NO)cn3)CC2)c2ccccc21,"nuclei count, normalised",[1]; [11],71%
same,"nuclei count, normalised",[1]; [12],49.1%
same,"nuclei count, normalised",[1]; [13],40.5%
same,"nuclei count, normalised",[1]; [7],36.3%
same,"nuclei count, normalised",[1]; [3],37.2%
same,"nuclei count, normalised",[1]; [14],55.2%
same,"nuclei count, normalised",[1]; [15],24%
same,"nuclei count, normalised",[1]; [16],20.2%
same,"nuclei count, normalised",[1]; [8],20.7%
same,"nuclei count, normalised",[1]; [4],23.5%
same,"p53-positive nuclei, normalised",[2]; [17],20.9% (inactive)
same,"p53-positive nuclei, normalised",[2]; [18],102% (active)
same,"p53-positive nuclei, normalised",[2]; [19],92.2% (active)
same,"p53-positive nuclei, normalised",[2]; [9],111% (active)
same,"p53-positive nuclei, normalised",[2]; [5],108% (active)
same,"p53-positive nuclei, normalised",[2]; [20],43.9%
same,"p53-positive nuclei, normalised",[2]; [21],92.9%
same,"p53-positive nuclei, normalised",[2]; [22],103%
same,"p53-positive nuclei, normalised",[2]; [10],96.9%
same,"p53-positive nuclei, normalised",[2]; [6],120%
